Compound activity as filed in PubChem BioAssay.
In the library only some 9.5% were active in any assay of this set; here they are far more common.
Pf growth 96h: inhibits malaria parasite growth, 96 h. P. falciparum luciferase reporter growth, 96 h. Potency, µM (top dose mostly 28.7 µM), without a hit: at the top dose activity change, negative = inhibition, usual class: inhibitors. 320,000 tested, 6.9% active; active means well fitted inhibition curve with a large enough effect; inconclusive means small, poorly fitted or top-dose-only effect, or another doubt; inactive means no such curve, though single readings can be large or run the other way; further: on the % scale 0 is the no-effect control and ±100 the full control effect
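Parasite growth measured via integrated firefly luciferase reporter in P. falciparum. Infected erythrocytes at 2% hematocrit, 0.05% parasitemia final were treated 96 hours at 37 C under 5% CO2, and luminescence was read.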
Pf growth 48h: inhibits P. falciparum growth in the first generation, 48 h; P. falciparum luciferase growth in erythrocytes, 48 h; Potency, µM (top dose mostly 28.7 µM), without a hit: top-dose activity change, negative = inhibition, usual class: inhibitors; 310,000 tested, 5.9% active; active means well fitted inhibition curve with a large enough effect; inconclusive means small, poorly fitted or top-dose-only effect, or another doubt; inactive means no such curve, though single readings can be large or run the other way; further: on the % scale 0 is the no-effect control and ±100 the full control effect
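Luminescence readout; reporter = integrated firefly luciferase in P. falciparum. RBC culture at 2% hematocrit, 0.1% parasitemia final, 37 C/5% CO2; decreased signal taken as growth inhibition.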
SARS PLpro yeast: blocks SARS-CoV papain-like protease in a yeast assay. Potency, µM (titrated, usually from 32.9 µM), inactives show at the top dose activity, positive = growth rescue, usual class: activators. 330,000 tested, 0.19% active. S. cerevisiae expressing SARS-CoV PLpro, growth rescue; further: 0% is about no effect; nearly all actives have a fitted effect of over 55% in size
NS1 function inh: influenza NS1 inhibition; 270,000 tested, 0.4% active; Potency, µM (top dose mostly 46.1 µM), without a hit: at the highest dose activity, positive = more growth; AID 2326; further: actives are rising curves; nearly all actives have a fitted effect of over 50% in size
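Compounds were scored for reversing the slow growth caused by influenza A NS1 in S. cerevisiae, measured by optical density at 600 nm. Assay medium contained 2% galactose at pH 6.0; NS1-free yeast of the same strain were the positive control.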
RE007 growth inh: less growth of the S. pombe RE007 Vpr strain. S. pombe RE007 Vpr strain, BacTiter-Glo ATP luminescence, 24 h. Potency, µM (doses to about 92.2 µM), for inactives: at the top dose activity change, negative = less growth, usual class: inhibitors. 360,000 tested, 0.21% active; active means well fitted falling curve with a large enough effect; inconclusive means small, poorly fitted or top-dose-only effect; inactive means no such curve, though single readings can be large or run the other way; further: on the % scale 0 is the no-effect control and ±100 the full control effect; nearly all actives have a fitted effect of over 50% in size
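Fission yeast strain RE007, carrying one chromosomally integrated HIV-1 vpr copy, was seeded at OD 0.01 in PMG+AL medium with 23 nL pinned compound. After 24 h at 30 °C and 99% humidity, viability was read by BacTiter-Glo luminescence.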
* marks the source's active call; other numbers are inactive results; ? = inconclusive; / = no result shown; [ ] = remark or other dose. Unless noted, the call rests on the fitted dose curve. Potency means the concentration at half of the fitted maximal effect.

SMILES	Pf growth 96h	Pf growth 48h	SARS PLpro yeast	NS1 function inh	RE007 growth inh
COC(=O)C1=C(C)OC(N)=C(C#N)C1c1c(C)nn(-c2ccccc2)c1Cl (stereo not drawn)	?	-12.8%	-0.2%	-3.5%	7.1%
CCOc1ccc(S(=O)(=O)N2CCC(C(=O)NCc3ccccc3CN3CCCC3)CC2)cc1	13.1µM*	9.28µM*	2.6%	/	-7.3%
CCc1c(C)sc2nc3c(C(=O)N4CCOCC4)cc(C(=O)c4cc(F)ccc4O)cn3c(=O)c12	2.08µM*	?	2.8%	/	-4.3%
Cc1ccc(C)c2[nH]c(=O)c(CN(CCN3CCCC3)C(=O)Nc3cccc(Cl)c3)cc12	5.3%	2.33µM*	24.4%	2.4%	-13.8%
COc1ccc(-c2csc(N(CCCN(C)C)C(=O)c3ccc(OC)c(OC)c3)n2)cc1	/	/	/	/	-1.2%
C#CCOCCOCCOCCNc1nc(N2CCN(C(=O)CCCCCCCCCCNC(=O)[C@@H](CCSC)n3cc(CCO)nn3)CC2)nc(N2CCN(C(=O)CCCCCCCCCCNC(=O)[C@H]([C@@H](C)CC)n3cc(CCCCN=C(N)N)nn3)CC2)n1	0.415µM*	1.65µM*	5.7%	/	9.8%
CCn1cc(C(=O)N(C)CC(OC)OC)c(=O)c2cc(S(=O)(=O)N3CCOCC3)ccc21	6.57µM*	15.9%	-4.3%	5.6%	3.3%
CN(Cc1nccs1)C(=O)C1CCC(=O)N(CCc2ccc(Cl)cc2)C1 (stereo not drawn)	?	0.0%	-2.3%	-12.1%	7.0%
O=C1CC(N2CCCCCC2)C(=O)N1c1ccc(F)cc1 (stereo not drawn)	13.5%	4.5%	-4.5%	-2.9%	10µM*
Cc1ccccc1C(=O)N1CCC(C(=O)Nc2cc(C(F)(F)F)ccc2N2CCCC2)CC1	10.4µM*	-23.7%	0.6%	/	4.7%
COc1ccc(S(=O)(=O)Nc2cccnc2)cc1	32.6%	?	1.7%	2.5%	1.6%
O=C(Nc1ccc2nc(C3CC3)n(Cc3ccc(F)cc3)c(=O)c2c1)c1ccco1	/	1.85µM*	-3.8%	-48.5%	-25.1%
O=C(NC(=S)Nc1ccccc1N1CCCCC1)c1ccc(F)cc1Cl	?	11.7µM*	2.9%	3.5%	1.0%
O=C1CC(N2CCSCC2)C(=O)N1c1ccc(F)cc1 (stereo not drawn)	22.5%	3.3%	-3.3%	0.8%	25.1µM*
CCOC(=O)c1c(C)[nH]c(C(=O)COC(=O)c2ccccc2NC(=O)c2ccco2)c1C	34.7%	-3.6%	0.2%	-1.6%	-14.9%
COc1cnc(-c2ccccn2)nc1Oc1c(C)cccc1C	0.208µM*	11.7µM*	28.7%	/	2.9%
O=C(NCCc1c[nH]c2ccccc12)/C(=C\c1cccs1)NC(=O)c1ccccc1	14.7µM*	?	5.1%	-8.8%	2.6%
Cc1cc(C)cc(CN2C(=O)NC3(CCCCCC3)C2=O)c1	?	-23.7%	0.2%	-3.7%	-14.8%
CCC1(CC)NC(=O)N(CC(=O)N2CCN(c3ccccc3F)CC2)C1=O	1.0%	5.8%	0.9%	/	-2.8%
N#Cc1cn(N2CCCCC2)c(=O)[nH]c1=O	-1.0%	/	-3.9%	1.9%	6.1%
CC(C)C[C@H]1CN(CCCC[C@H]2CNC(=O)C(=O)N2CCc2ccccc2)C(=O)C(=O)N1Cc1ccccc1	/	/	/	/	-4.2%
COc1ccc(SC[C@H](Cc2ccccc2)N2CC[C@@H](C)CCC2=O)cc1	?	11.7µM*	2.9%	/	16.6%
Cc1ccc(S(=O)(=O)N(C)C)cc1-n1c(SCC(=O)Nc2ccccc2)nc2ccccc2c1=O	?	?	-5.5%	?	-5.1%
COC(=O)c1onc(-c2ccccc2)c1C(=O)OC	8.9%[5.75 µM]	13.1%	10.4%	-9.9%	-27.7%
COC(=O)c1ccc(/C=C/C(=O)OCC(=O)Nc2ncc(Cl)cc2Cl)cc1	?	11.7µM*	1.8%	/	-5.6%
SMILES	Pf growth 96h	Pf growth 48h	SARS PLpro yeast	NS1 function inh	RE007 growth inh
O=C(NCC(c1ccco1)N1CCCCC1)c1ccc(S(=O)(=O)Nc2ccccc2)cc1 (stereo not drawn)	?	-20.3%	-1.9%	/	5.4%
Cc1cccc(Nc2ccccc2C(=O)OCC(=O)NCc2ccco2)c1C	11.7µM*	?	-5.8%	-3.4%	-2.0%
COCCSc1nc2sc3c(c2c(=O)n1-c1ccccc1)CCN(C)C3	?	/	-0.5%	2.3%	0.7%
CC(C)(C)NC(=O)C(c1ccc(F)cc1)N(Cc1ccco1)C(=O)Cn1nnc(-c2cccs2)n1 (stereo not drawn)	?	5.86µM*	7.3%	1.3%	-11.1%
COc1ccc(CNC(=O)C(C)Sc2nc3ccccc3c(=O)n2CC2CCCO2)cc1 (stereo not drawn)	?	?	-2.0%	/	4.3%
CCOC(=O)COc1cc(=O)n(CC)c2ccccc12	8.28µM*	17.3%	-1.5%	-25.3%	/
CNC(=O)[C@H](C)[C@@H]1C[C@@]1(C)[C@@H](NC(=O)OCc1ccccc1)c1ccccc1	?	13.1µM*	-8.5%	-2.3%	10.5%
COc1cccc(-c2nnc(SCC(=O)NCc3ccc4c(c3)OCO4)n2Cc2ccco2)c1	6.57µM*	/	5.9%	-0.5%	-1.7%
COc1ccc(OC)c(Cc2nnc(CCC(=O)NC3CCCCC3)o2)c1	13.1µM*	17.8%	-1.2%	1.9%	-0.4%
Cc1ccccc1-c1nc2sc3c(c2c(=O)n1N)CCCC3	4.65µM*	/	-15.5%	-6.2%	-25.9%
CCOc1ccccc1N1CCN(C(=O)c2ccncc2)CC1	/	4.6%	1.0%	8.1%	12.4%
O=C(COc1ccc2ccccc2c1)N1CCN(Cc2c[nH]c3ccccc23)CC1	3.29µM*	11.7µM*	-0.5%	?	-2.8%
CCOc1ccc(NC(=S)N(C)C)cc1	42.0%	14.4%	-0.7%	-1.7%	12.7%
Cc1c(C(=O)N(C)Cc2ccc(F)cc2)sc(=O)n1Cc1ccc(Cl)c(Cl)c1	/	/	/	/	1.5%[18.4 µM]
CCOC(=O)C(CC)Sc1ncnc2nc[nH]c12 (stereo not drawn)	10.4µM*	-23.7%	10.8%	-5.5%	12.1%
NC1=N[C@H](c2ccc(Cl)cc2)N(c2ccc(S(=O)(=O)Nc3ncccn3)cc2)C(N)=N1	/	/	/	0.1%	/
